Measurements reported in PubChem BioAssay (NCATS).
Calls of active or inactive are those of the source. The call rests on the fitted dose curve; in most records, active means well fitted activation curve with a large enough effect; inconclusive means small, poorly fitted or top-dose-only effect; inactive means no such curve, though single readings can be large or run the other way.

Each molecule was assayed against Cytochrome P450 3A4 (Homo sapiens) (UniProt P08684) (assay: qHTS Assay for Activators of Cytochrome P450 3A4 (AID 885; further: nearly all actives have a fitted effect of over 65% in size)). Conditions: recombinant CYP3A4, Luciferin-PPXE luminescence, 60 min; series mostly up to 57.1 µM; activity change, positive = activation: at the top concentration.
Chain of Cytochrome P450 3A4 (Homo sapiens) (P08684 whole entry, looked up): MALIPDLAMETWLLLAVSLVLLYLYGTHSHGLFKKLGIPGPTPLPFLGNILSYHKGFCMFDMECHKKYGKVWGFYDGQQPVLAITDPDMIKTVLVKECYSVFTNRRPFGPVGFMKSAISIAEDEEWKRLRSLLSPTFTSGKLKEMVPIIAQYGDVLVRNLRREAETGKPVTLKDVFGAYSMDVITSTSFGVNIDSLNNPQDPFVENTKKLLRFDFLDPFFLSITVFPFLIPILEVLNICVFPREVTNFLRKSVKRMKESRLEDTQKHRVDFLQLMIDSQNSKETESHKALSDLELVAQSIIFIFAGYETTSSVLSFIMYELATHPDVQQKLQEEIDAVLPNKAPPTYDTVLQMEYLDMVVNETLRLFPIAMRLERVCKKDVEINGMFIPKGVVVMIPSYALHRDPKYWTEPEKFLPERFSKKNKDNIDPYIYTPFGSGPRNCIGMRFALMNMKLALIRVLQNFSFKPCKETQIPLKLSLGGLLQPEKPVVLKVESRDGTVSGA
Method: NIH Molecular Libraries Screening Centers Network [MLSCN]
NIH Chemical Genomics Center [NCGC]
The P450 gene superfamily is involved in the metabolism and clearance of xenobiotics. This assay used human CYP3A4 to measure the dealkylation of luciferin-6' phenylpiperazinylyl (Luciferin-PPXE; […]) to luciferin. The luciferin is then measured by luminescence after the addition of a luciferase detection reagent. Luciferin-PPXE concentration in the assay was equal to its KM for CYP3A4. Inhibitors and some substrates limit the production of luciferin, and decrease measured luminescence; activators increase the production of luciferin and luminescence.
NCGC Assay Protocol Summary:
Two uL of enzyme and substrate mix (final concentrations: 20nM CYP3A4, 25uM Luciferin-PPXE, 200mM KPO4) were dispensed into a white, solid bottom 1536-well microtiter plate. 23nL of compound was transferred by a pin tool. The plate was incubated at RT for 10 min. Two uL of an NADPH regeneration solution (Promega supplied reagent) was dispensed and the reaction was allowed to continue for 60 min at RT. Then the reaction was stopped by reconstituted luciferin detection buffer. After another 20 min of incubation the plate was read on the ViewLux (Perkin Elmer) at 60 sec exposure and 2x2 binning. This protocol was carried out with Promega-Glo reagents and further information can be found at http://www.promega.com/tbs/tb325/tb325.pdf. Data were normalized to the to AC100 inhibition (57 uM ketoconazole).
Keywords: P450, CYP2D6, Luciferase, MLSMR, MLSCN, NIH Roadmap, qHTS, NCGC
Potency means the concentration at half of the fitted maximal effect.

Compound | activity change, positive = activation | Potency
CC(=O)NCCNc1ncnc2ccc(-c3ccccc3C)cc12 | -71.2% (inactive) | 
CC(=O)NCCNc1ncncc1-c1ccccc1C(F)(F)F | -92.2% (inactive) | 
COc1ccccc1-c1nc(N2CCOCC2)c2ccccc2n1 | -47.5% (inactive) | 
COc1ccc(C(=O)N2CCC[C@@]3(CCN(CC(C)C)C3)C2)cc1 | -85.5% (inactive) | 
CNc1ncnc2ccc(-c3ccccc3C#N)cc12 | -41.9% (inactive) | 
COc1ccc(CNc2nc(-c3cccc(NS(C)(=O)=O)c3)nc3ccccc23)c(OC)c1 | -86.2% (inactive) | 
O=S(=O)(c1ccccc1)N1CCC2(CCN(c3ncccn3)CC2)CC1 | -38.3% (inactive) | 
COc1ccccc1CNc1cc(-c2ccccc2OC)ncn1 | -63.2% (inactive) | 
CC(C)NC(=O)N1CC[C@@]2(CCCN(S(=O)(=O)c3ccccc3)C2)C1 | -37.1% (inactive) | 
N#Cc1cccc(-c2cncnc2NCc2ccccc2)c1 | -90.3% (inactive) | 
CS(=O)(=O)N1CCC2(CCCN(C(=O)Nc3cccc(F)c3)C2)CC1 | -54% (inactive) | 
COc1ccccc1-c1nc(NCCN2CCOCC2)c2ccccc2n1 | -57% (inactive) | 
COc1ccc(-n2c(=O)c(-c3ccc(F)c(F)c3)nc3cncnc32)cc1 | -40.5% (inactive) | 
CN(Cc1ccco1)c1ccnc(-c2cccc(NS(C)(=O)=O)c2)n1 | -102% (inactive) | 
N#Cc1cccc(NC(=O)N2CCCC3(CCN(C(=O)c4csnn4)CC3)C2)c1 | -44.1% (inactive) | 
Cc1cnc(CNc2cc(-c3ccccc3C)ncn2)cn1 |  | 3.16 µM (active)
Cc1cnc(CNc2ncncc2-c2ccccc2Cl)cn1 | -59.6% (inactive) | 
CS(=O)(=O)Nc1cccc(-c2cc(Nc3ccccc3)ncn2)c1 | -84.8% (inactive) | 
COC(=O)N1CCC2(CCCN(Cc3nccs3)C2)CC1 | -32.7% (inactive) | 
COCCn1c(=O)c(-c2ccc(OC)cc2)nc2cnc(Oc3cccc(Cl)c3)nc21 | -32.2% (inactive) | 

Compound | activity change, positive = activation | Potency
CCNc1ncc2nc(-c3cccs3)c(=O)n(Cc3cccs3)c2n1 | -73.9% (inactive) | 
N#Cc1cccc(NC(=O)N2CCCC3(CCN(C(=O)c4cc(C(F)(F)F)cc(C(F)(F)F)c4)CC3)C2)c1 | -82% (inactive) | 
Cc1nc2cnc(N(C)C)nc2n(Cc2cccs2)c1=O | -38.7% (inactive) | 
COCCn1c(=O)c(-c2ccc(Cl)cc2)nc2cnc(Oc3ccccc3)nc21 | -50.3% (inactive) | 
COc1ccccc1CNc1ncnc2ccc(-c3ccccc3OC)cc12 | -115% (inactive) | 
COc1ccc(CNc2ccnc(-c3ccccc3Cl)n2)c(OC)c1 | -84.2% (inactive) | 
N#Cc1cccc(-c2cc(NCc3cccnc3)ncn2)c1 | -82.2% (inactive) | 
N[C@H](C(=O)N[C@@H]1C(=O)N2C(C(=O)O)=C(Cl)CS[C@@H]12)c1ccccc1 | -54.3% (inactive) | 
COCCNc1nc(-c2cccc(NS(C)(=O)=O)c2)nc2ccccc12 | -96.6% (inactive) | 
COCCn1c(=O)c(-c2cccs2)nc2cnc(N3CCN(C)CC3)nc21 | -53.3% (inactive) | 
COc1ccccc1CNc1ncncc1-c1cccc(NS(C)(=O)=O)c1 | -69.7% (inactive) | 
Cn1cccc1C(=O)N1CCC2(CCN(Cc3ccncc3)CC2)CC1 | -49% (inactive) | 
COc1cccc(-c2cc(NCc3cnc(C)cn3)ncn2)c1 | -96.3% (inactive) | 
CC(=O)NCCNc1nc(-c2ccccc2C)nc2ccccc12 | -102% (inactive) | 
O=c1c(-c2cccs2)nc2cnc(N3CCNCC3)nc2n1Cc1cccs1 | -109% (inactive) | 
COCCn1c(=O)c(-c2cn(C)c3ccccc23)nc2cnc(OCc3ccccc3)nc21 | -50.7% (inactive) | 
O=C(c1csnn1)N1CCC2(CC1)CN(c1cccc(-c3ccccc3)c1)C2 | -49.3% (inactive) | 
Cc1nc2cnc(Oc3ccccc3)nc2n(C2CC2)c1=O | -46.5% (inactive) | 
Cc1ccccc1-c1cncnc1NC1CCNCC1 | -66.2% (inactive) | 
Cc1nc2cncnc2n(Cc2ccc(F)cc2)c1=O | -35.6% (inactive) | 
